The assay is described as follows: NCI Yeast Anticancer Drug Screen. Data for the mec2-1 strain (AID 157). The note with it: S. cerevisiae mec2-1 strain, stronger effect = higher value. As to the method: Growth inhibition of yeast strains with defined genetic alterations is measured as a screen for potential anti-cancer activity. Selected strains with alterations in DNA damage repair or cell cycle control were exposed to compounds and growth inhibition was measured relative to vehicle treated controls. The strain used in this assay is mec2-1

[1] abbreviates: at 5.0 µM (retest, dose inferred, filed as 0.5).
The mark [2] stands for this setting: at 50.0 µM (retest, dose inferred, filed as 5.0).

This is part of a sample that, as a whole, favours compounds with a hit. Of some 79,000 tested, about 15% had one in any assay. A number with no mark means an inactive call. Active and inactive are the calls of the source. Rule as the data show it: active = growth inhibition above about 70%; inactive = the rest.

For `CCOC(=O)c1cc(C)c(O)c(C(=O)OCC)c1`, the growth inhibition is -12% under setting [1], -27% under setting [2] and 16.1% (at 50.0 µM).

For `NNc1ccccc1F`, the growth inhibition runs as follows: under setting [1], -32%; under setting [2], 97% (active); (at 50.0 µM) 99.7% (active).

On to `O=C1c2sccc2-c2cccc3cccc1c23` (tested in a mixture with another compound), for which the growth inhibition reads like this: under setting [1], 63%; under setting [2], 99% (active); (at 50.0 µM) 98% (active).

As for `O=c1oc2ccccc2c(O)c1/C=N\c1nc(-c2ccccc2)cs1`, the growth inhibition is, setting by setting: under setting [1], 42%; under setting [2], 99% (active); (at 50.0 µM) 16.4%.

For `CC(=O)CCCOC(C)=O`, the growth inhibition reads like this: under setting [1], 22%; under setting [2], 40%; (at 50.0 µM) -5.8%.

Regarding `O=C1NC(=S)S/C1=C/c1ccc(/C=C2/SC(=S)NC2=O)cc1`, the growth inhibition is, setting by setting: under setting [1], -10%; under setting [2], -14%; (at 50.0 µM) 22.6%.

For the molecule `O=C1OS(=O)(=O)c2cc3c(cc21)C1C(C2C3C3(Cl)C(Cl)=C(Cl)C2(Cl)C3(Cl)Cl)C2(Cl)C(Cl)=C(Cl)C1(Cl)C2(Cl)Cl` (configuration not stated), the growth inhibition is 48% under setting [1], 72% (active) under setting [2] and 71.8% (active) (at 50.0 µM).

For `CSc1nc2nn(Cc3ccccc3)cc2c(=O)[nH]1`, the growth inhibition is, setting by setting: under setting [1], 10%; under setting [2], 19%; (at 50.0 µM) -4.85%.

Regarding `O=C(O)c1ccccc1-c1c2cc([N+](=O)[O-])c(=O)c(Br)c-2oc2c(Br)c(O)c([N+](=O)[O-])cc12`, the growth inhibition was 29% under setting [1], 93% (active) under setting [2] and 82.1% (active) (at 50.0 µM).

For the molecule `OCCSC(=S)Nc1ccc(Cl)c(Cl)c1`, the growth inhibition reads like this: under setting [1], 10%; under setting [2], 100% (active); (at 50.0 µM) 99.7% (active).

For the molecule `O=C1c2cccc3cc([N+](=O)[O-])cc(c23)C(=O)N1O`, the growth inhibition under setting [1] was 15%, the growth inhibition under setting [2] is 32% and the growth inhibition (at 50.0 µM) is 91.3% (active).

For the molecule `O=CC(O)CN1CCCC1` (configuration not stated), the growth inhibition by setting is: under setting [1], 0%; under setting [2], 14%; (at 50.0 µM) 53.2%.

For the molecule `CN(C)/C(N)=N\c1nc2ccc(Cl)cc2s1`, the growth inhibition under setting [1] is -4%, the growth inhibition under setting [2] is -17% and the growth inhibition (at 50.0 µM) was 11.4%.

For the molecule `NC(=O)CCSC(=S)N1CCOCC1`, the growth inhibition by setting is: under setting [1], -5%; under setting [2], -2%; (at 50.0 µM) -16.6%.

The values above are taken from PubChem BioAssay (NCI).
